The campaign covered roughly 16,000 compounds. About 5,700 (36%) were called active. Roughly 24% stayed inconclusive and do not appear here. The call rests on the fitted dose curve; in most records, active means well fitted curve in the direction sought with a large enough effect; inconclusive means small, poorly fitted or top-dose-only effect, or effect the other way; inactive means no such curve, though single readings can be large or run the other way. The list shows a part of the results.
What follows are molecules tested against Cytochrome P450 1A2 (Homo sapiens) (UniProt P05177) (assay: Cytochrome panel assay with activity outcomes). Details: recombinant CYP, pro-luciferin dealkylation, luminescence, p450-cyp1a2; series mostly up to 57.1 µM; activity, negative = inhibition: at the top concentration.
Chain of Cytochrome P450 1A2 (Homo sapiens) (P05177 whole entry, looked up): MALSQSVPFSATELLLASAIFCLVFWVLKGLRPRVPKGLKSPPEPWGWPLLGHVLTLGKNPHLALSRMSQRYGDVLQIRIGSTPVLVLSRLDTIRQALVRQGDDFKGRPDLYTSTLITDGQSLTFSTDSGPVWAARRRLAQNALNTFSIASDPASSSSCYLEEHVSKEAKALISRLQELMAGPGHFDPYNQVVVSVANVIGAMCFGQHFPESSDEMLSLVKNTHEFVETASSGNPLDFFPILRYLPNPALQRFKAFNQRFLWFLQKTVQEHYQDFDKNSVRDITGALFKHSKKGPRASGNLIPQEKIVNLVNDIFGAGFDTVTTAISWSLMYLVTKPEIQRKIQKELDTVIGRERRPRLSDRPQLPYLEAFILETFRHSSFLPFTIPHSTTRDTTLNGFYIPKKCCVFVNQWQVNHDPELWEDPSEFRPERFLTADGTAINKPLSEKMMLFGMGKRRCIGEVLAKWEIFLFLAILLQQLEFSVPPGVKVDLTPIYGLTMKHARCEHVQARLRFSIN
In the case of O=S(=O)(Nc1ccc(Cc2ccncc2)cc1)c1ccc(Cl)c(Cl)c1, the AC50 is reported as 126 nM (active). For CC1(C)OCC([C@H](O)C2=CCCCC2=O)CO1, the activity, negative = inhibition was -1.5% [at 11.4 µM] (inactive). COc1cccc(-c2ccc3ncnc(N(C)C)c3c2)c1 was tested, and the AC50 was 794 nM (active). C[C@@H](CCCCC(=O)Nc1ccc(C(F)(F)F)cc1)NCCc1cnc[nH]1 was tested, and the “activity, negative = inhibition” value was -20.5% (inactive). In the case of CCCN1CNC(=S)N(c2cccc(C)c2C)C1, the “activity, negative = inhibition” value is reported as -0.257% (inactive). In the case of COc1ccc(C(C(=O)NC2CCCC2)N(Cc2ccc(F)cc2)C(=O)c2ccn[nH]2)cc1OC (centres undefined), the “activity, negative = inhibition” value is reported as -9.89% (inactive). In the case of O=c1c(CCc2ccccc2)nc2cnc(Oc3ccccc3)nc2n1C1CC1, the AC50 is reported as 7940 nM (active). For O=C(O)c1nn(-c2ccc(Cl)cc2)c2c1C(=O)c1ccccc1C2=O, the AC50 was 251 nM (active). In the case of CCNC(=O)C1CC(=O)OC12CCCCC2 (centres undefined), the “activity, negative = inhibition” value is reported as 14.9% (inactive). COC(=O)C(NC(=O)c1ccc(F)cc1)(Nc1ncc(S(=O)(=O)c2ccc([N+](=O)[O-])cc2)s1)C(F)(F)F (centres undefined) was tested, and the “activity, negative = inhibition” value was -16.5% (inactive). In the case of Cc1cccc(C)c1OC1(c2ccccc2)OC(=O)c2ccccc21 (centres undefined), the AC50 is reported as 20000 nM (active). Cc1[nH]c(=O)c(C(=O)/C=C/c2ccccc2F)c2c1CCCC2 was tested, and the AC50 was 11200 nM (active). CC/C=C\CC[C@H](OC(=O)c1ccc(Br)cc1)C1=CCCCC1=O was tested, and the activity, negative = inhibition was 1.86% [at 11.4 µM] (inactive). For CC(=O)c1cccc(NC(=O)c2csc(-n3nc(C)cc3C(F)(F)F)n2)c1, the AC50 was 3160 nM (active). In the case of O=C(N=NC(=O)c1ccc2c(O)n(C3CCCCC3)c(O)c2c1)c1cccnc1, the “activity, negative = inhibition” value is reported as 20.1% (inactive). With Cc1ccc(-c2nn3c(C)nnc3c3ccccc23)cc1S(=O)(=O)NCc1ccccc1 the “activity, negative = inhibition” value was -15.2% (inactive). With CCOc1ccc(/C=C/C(=O)Nc2ccc(OC)cc2[N+](=O)[O-])cc1 the “activity, negative = inhibition” value was -27.7% (inactive). COc1ccc(Cl)cc1N=Nc1ncc[nH]1 was tested, and the AC50 was 631 nM (active). In the case of C[C@H]1COC(=O)[C@H](Cc2ccccc2)NC(=O)[C@@H](C)COC(=O)[C@H](Cc2ccccc2)NC1=O, the “activity, negative = inhibition” value is reported as 9.1% [at 11.4 µM] (inactive). For N#CC(C#N)=CNCCN1CCN(C=C(C#N)C#N)CC1, the activity, negative = inhibition was -15.4% [at 2.29 µM] (inactive). In the case of O=C(O)[C@@H]1[C@@H](C(=O)Nc2ccccc2)[C@@H]2C=C[C@@H]1O2, the “activity, negative = inhibition” value is reported as -18.1% [at 2.29 µM] (inactive). With O=c1ccn([C@@H]2O[C@@H](COP(=O)(O)OP(=O)(O)O)[C@H](O)[C@@H]2O)c(=O)[nH]1 the “activity, negative = inhibition” value was -0.565% (inactive). C=CCSc1nc(Oc2ccccc2)c2sccc2n1 was tested, and the AC50 was 2510 nM (active). With CCOC(=O)c1nc(N)sc1C(=O)OCC the AC50 was 7080 nM (active). In the case of C[N+](C)(CCCCCC[N+](C)(C)CCCN1C(=O)c2cccc3cccc(c23)C1=O)CCCN1C(=O)c2cccc3cccc(c23)C1=O, the “activity, negative = inhibition” value is reported as 10.6% (inactive). In the case of C[N+]1(C)CCc2cc3c(cc2[C@@H]1[C@@H]1C(=O)Oc2c1ccc1c2OCO1)OCO3, the AC50 is reported as 1260 nM (active). For Cc1cc(S(=O)(=O)NCCCN2CCOCC2)ccc1F, the “activity, negative = inhibition” value was -23% (inactive). For COc1ccc(C2(C(=O)N3CCOCC3)CCCC2)cc1, the “activity, negative = inhibition” value was -1.36% (inactive). With COc1cccc(Nc2ncc3nc(C)c(=O)n(C4CC4)c3n2)c1 the AC50 was 1260 nM (active).
On the % scale 0 is the no-effect control and ±100 the full control effect.
